Among all 320,000 compounds or so, about 1,300 (0.41%) were called active. The full list was thinned out, with actives kept by preference. A number with no mark means an inactive call.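 The calls were made as follows: active = percent inhibition above the average of all tested compounds plus 3 SD, set per screening campaign (cut at about 16% in these data); inactive = the rest.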
Target: Insulin-degrading enzyme (Homo sapiens) (UniProt P14735)
Test: human IDE inhibitors in live cells, primary screen, fluorescence polarization, HEK cells, FAbetaB substrate (AID 434962);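 also: IDE supplied by intact live HEK cells; FP after avidin binding of uncleaved biotin substrate so inhibition keeps polarization high; 0% = DMSO wells and 100% = 60 µM reference IDE inhibitor Ii1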
Details: FAbetaB cleavage, at 5.59 µM, active compounds read high

Insulin-degrading enzyme (Homo sapiens), sequence (P14735 whole entry, looked up): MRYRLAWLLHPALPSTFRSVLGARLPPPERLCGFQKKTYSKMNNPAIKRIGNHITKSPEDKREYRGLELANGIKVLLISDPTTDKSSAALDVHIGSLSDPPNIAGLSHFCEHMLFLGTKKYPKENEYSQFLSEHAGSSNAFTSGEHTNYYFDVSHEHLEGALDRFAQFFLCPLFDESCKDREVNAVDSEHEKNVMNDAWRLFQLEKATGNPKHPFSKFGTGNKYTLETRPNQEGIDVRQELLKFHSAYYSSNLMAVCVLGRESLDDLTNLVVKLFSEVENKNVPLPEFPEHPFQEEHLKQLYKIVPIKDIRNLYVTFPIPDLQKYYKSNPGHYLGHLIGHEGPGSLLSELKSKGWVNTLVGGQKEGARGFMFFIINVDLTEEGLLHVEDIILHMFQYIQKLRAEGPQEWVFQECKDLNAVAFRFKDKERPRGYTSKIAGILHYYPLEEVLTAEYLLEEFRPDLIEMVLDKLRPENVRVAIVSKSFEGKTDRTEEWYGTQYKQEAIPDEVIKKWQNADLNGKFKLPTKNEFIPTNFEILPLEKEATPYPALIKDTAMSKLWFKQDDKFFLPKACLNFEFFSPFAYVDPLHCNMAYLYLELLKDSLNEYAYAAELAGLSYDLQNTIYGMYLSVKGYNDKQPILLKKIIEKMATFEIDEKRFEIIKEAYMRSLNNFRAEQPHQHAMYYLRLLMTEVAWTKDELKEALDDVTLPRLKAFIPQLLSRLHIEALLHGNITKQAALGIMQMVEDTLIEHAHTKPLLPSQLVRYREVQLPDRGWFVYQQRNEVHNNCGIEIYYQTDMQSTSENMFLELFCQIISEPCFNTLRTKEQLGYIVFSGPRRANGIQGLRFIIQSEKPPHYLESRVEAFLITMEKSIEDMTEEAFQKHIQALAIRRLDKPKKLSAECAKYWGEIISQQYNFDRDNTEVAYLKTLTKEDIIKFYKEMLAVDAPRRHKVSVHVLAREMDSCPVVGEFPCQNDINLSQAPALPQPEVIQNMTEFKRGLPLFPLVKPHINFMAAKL

| SMILES | inhibition |
| --- | --- |
| Cc1csc(=O)n1CCC(=O)OCC(=O)NNC(=O)c1ccc(Br)cc1 | -2.19% |
| O=C(COc1ccc(S(=O)(=O)N2CCOCC2)cc1Cl)N1CCOCC1 | 0.54% |
| COc1ccccc1N(C)C(=O)c1cc(S(=O)(=O)N2CCc3ccccc32)cn1C | -0.28% |
| Cc1cccc(N2CCN(C(=O)c3cccc(N4C(=O)C5C6C=CC(C6)C5C4=O)c3)CC2)c1C (stereo not drawn) | 44.4% (active) |
| NC(=O)c1cc2ccccc2o/c1=N/NC(=O)c1cccc(F)c1 | 7.74% |
| O=C(/C=C(O)/C=C/c1ccc(O)cc1)/C=C/c1ccc(O)cc1 | 138% (active) |
| COc1ccc(NS(=O)(=O)c2ccc(NC(=S)NC(=O)/C=C/c3ccc(C)cc3)cc2)nn1 | 24.2% (active) |
| O=C(NNS(=O)(=O)c1c(F)cc(F)c(Cl)c1F)C12CC3CC(CC(C3)C1)C2 | -2.1% |
| NS(=O)(=O)c1cccc(NC(=O)CC23CC4CC(CC(Br)(C4)C2)C3)c1 | 2% |
| Cc1ccccc1Nc1nnc(SCC(=O)c2cc3ccccc3o2)s1 | 18.7% (active) |
| CS(=O)(=O)N(Cc1ccccc1Cl)c1ccc(C(=O)NCc2cccnc2)cc1 | 12.1% |
| CN(C(=O)COC(=O)c1ccc(Br)o1)c1c(N)n(Cc2ccccc2)c(=O)[nH]c1=O | 5.15% |
| CC(C)(C)C(=O)Nc1c(Br)c(C2CC2)nn1-c1ccccc1 | 0.92% |
| O=C(O)/C=C/c1ccc(OCCCF)cc1 | -0.17% |
| O=[N+]([O-])c1ccc(N(CCO)Cc2ccccc2)c([N+](=O)[O-])c1 | 0.66% |
| OC(c1nc2ccc(F)cc2[nH]1)C(O)c1nc2ccc(F)cc2[nH]1 (stereo not drawn) | 6.32% |
| Cc1c(C(=O)Nc2cccc(S(=O)(=O)N3CCOCC3)c2)oc2ccccc12 | -1.96% |
| CCCCc1cc(=O)oc2c(C)c(OCC(=O)N3CCC(C(N)=O)CC3)ccc12 | 21.3% (active) |
| CCOc1ccc(NC(=O)c2ccc(NC(=O)C3CCCO3)cc2)cc1 (stereo not drawn) | 3.26% |
| COc1ccccc1N(CC(=O)Nc1ccc(C(F)(F)F)cc1)S(C)(=O)=O | -2.79% |

| SMILES | inhibition |
| --- | --- |
| CCOc1cc(-c2conc2N)cc(OCC)c1OCC | 0.37% |
| CNC[C@H]1Oc2c(NC(=O)C3CCCCC3)cccc2C(=O)N([C@H](C)CO)C[C@@H]1C | 8.42% |
| CCCn1c(N)c(C(=O)CSc2nc3ccccc3c(=O)n2-c2ccc(OC)cc2)c(=O)[nH]c1=O | -10.9% |
| CN(C)c1ccc(C=C2C(=O)OC3(CCCC3)OC2=O)cc1 | 0.68% |
| C=CCSc1nc2c(c(=O)[nH]c(=O)n2C)n1Cc1ccccc1 | -11.6% |
| NC(=O)c1c(Nc2nc3c(F)cccc3s2)sc2c1CCCC2 | 24.3% (active) |
| COc1ccc(N2CCN(C(=O)/C(C#N)=C/c3ccccc3)CC2)cc1 | 17.7% (active) |
| O=C(CN1C(=O)C2C3CCC(C3)C2C1=O)Oc1ccc2ccccc2c1 (stereo not drawn) | -0.24% |
| Cc1cccn2c(=O)c(/C=C(\C#N)C(N)=O)c(N3CCCCCC3)nc12 | 15.9% |
| Cc1ccccc1-n1c(C)cc(/C=N/NC(=O)c2ccc(CN3CCOCC3)cc2)c1C | -1.59% |
| CC(=O)N1CCSc2ccc(S(=O)(=O)N3CCC(C)CC3)cc21 | 2.25% |
| Nc1nc(Br)c2ccccc2c1-c1ccc(F)cc1 | -4.68% |
| Cc1cc2[nH]ncc2cc1NC(=S)NC(=O)c1ccccc1 | -2.99% |
| CCN(CCCNC(=O)c1ccc2c(c1)NC(=O)CN2C)c1cccc(C)c1 | 2.85% |
| Cc1ccc(Cn2cc(C(=O)NN)c(=O)c3ccc(F)cc32)cc1 | 0.01% |
| CCOC(=O)c1csc(NC(=O)c2ccc(S(=O)(=O)N3CCCC3)cc2)n1 | 0.72% |
| N#C/C(=C\c1ccc(-c2cccc([N+](=O)[O-])c2)o1)C(=O)NCCN1CCOCC1 | -0.08% |
| Cc1nnc2n1N=C(c1ccc3c(c1)NC(=O)CO3)CS2 | 4.61% |
| Cc1ccnc(N2CCCC(C(=O)NC3CC3)C2)n1 (stereo not drawn) | 1.69% |
| C/C(=C/c1ccccc1)C(=O)N1CCN(c2ccccc2)CC1 | -2.17% |

| SMILES | inhibition |
| --- | --- |
| CC1=CC(C)(C)Nc2ccc(OC(=O)CN3C(=O)C4CCCCC4C3=O)cc21 (stereo not drawn) | 23.6% (active) |
| O=C(Cn1[nH]c(=O)c2ccccc2c1=O)Nc1cccc(-c2nnc3n2CCCCC3)c1 | 7.74% |
| Cc1ccc(Br)c(NS(=O)(=O)c2cccc(C(=O)N3CCNC(=O)C3)c2)c1 | -0.69% |
| CCC(C)(C)NC(=O)CN(C(=O)CCC(=O)Nc1nccs1)c1ccc2c(c1)OCO2 | -1.66% |
| COc1ccccc1-c1n[nH]c2c1[C@H](C)CC[C@H]2C(C)C | 0.94% |
| CC(=O)NCCc1ccc(S(=O)(=O)N(C)C2CCS(=O)(=O)C2)cc1 (stereo not drawn) | -0.05% |
| O=C1NC(c2ccccc2)=NC1(Nc1ccccn1)C(F)(F)F (stereo not drawn) | -2.81% |
| O=C(/C=C/c1ccc2c(c1)OCCO2)c1ccc(O)cc1 | -0.89% |
| O=C(CNC(=O)c1ccco1)NNC(=O)c1ccc(Br)cc1 | 2.95% |
| CC[C@H]1OC(=O)[C@H](C)[C@@H](O[C@H]2C[C@@](C)(OC)[C@@H](O)[C@H](C)O2)[C@H](C)[C@@H](O[C@@H]2O[C@H](C)C[C@H](N(C)C)[C@H]2O)[C@](C)(O)C[C@@H](C)[C@@H]2N[C@@H](COCCOC)O[C@H]([C@H]2C)[C@]1(C)O | -4.09% |
| Cc1cccc(-n2c(Cc3cc(=O)[nH]c(=O)[nH]3)nnc2SC(C)C)c1 | 6.03% |
| COc1ccc(C(=O)Nc2nc(-c3ccc(S(=O)(=O)N4CCOCC4)cc3)cs2)cc1 | 24.5% (active) |
| Oc1ccc(-c2onc3ccc(Cl)cc23)cc1 | 43.5% (active) |
| COc1ccc(/C=C(\NC(=O)c2ccccc2)C(=O)NCCN2CCOCC2)cc1OC | 0.14% |
| COc1cccc(OC)c1C(=O)Nc1sc2c(c1C(N)=O)CCCC2 | 0.41% |
| CCOc1ccccc1Nc1nnc(SCC(=O)Nc2cc(C)on2)s1 | 3.25% |
| Cc1c(C(=O)Nc2cccc(-c3nnc4n3CCCCC4)c2)oc2ccccc12 | 17.2% (active) |
| CCCc1nc(SCC(=O)Nc2ccc(S(=O)(=O)N(C)C)cc2)c2ccccc2n1 | 38.4% (active) |

From PubChem BioAssay AID434962 (The Scripps Research Institute Molecular Screening Center, 2010)
